Records with an inconclusive call do not appear. Calls of active or inactive are those of the source. Calls follow the shape of the dose curve; as a rule, active = well fitted inhibition curve with a large enough effect; inconclusive = small, poorly fitted or top-dose-only effect, or effect the other way; inactive = flat fitted curve, though single readings scatter.
assay: qHTS for Inhibitors of Plasmodium falciparum (CP250) proliferation (AID 504320); conditions: P. falciparum CP250 in erythrocytes, SYBR Green DNA, 72 h; series mostly up to 6.7 µM
Method in brief: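 Erythrocytes infected with P. falciparum line (0.3% parasitemia, 2.5% hematocrit final) incubated with compounds 72 h at 37 °C, 5% CO2; SYBR Green lysis buffer added, fluorescence read next day. Normalized to 0.29 uM artemisinin and DMSO.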

Potency, inactive:
COc1ccc2c(c1)[C@H](C=Cc1ccccc1)[C@@H]([C@H](O)CO)O2
C[C@H]1[C@@H](C(=O)N2CCCC2)CC(=O)C(=NOCc2ccccc2)C[C@H]1c1ccccc1
COC(=O)C1=C(C(=O)OC)[C@@H]2N(C)c3ccccc3[C@@]23CCC(=O)N(Cc2cc(OC)c(OC)c(OC)c2)C3=N1
C=CCN1C(=O)CC[C@@]23C1=NC(C(=O)OC)=C(C(=O)OC)[C@@H]2N(CC#CC)c1ccccc13
C=CCC(Nc1ccc(OC)cc1)(C(=O)OCC)c1ccccc1 (stereo unspecified)
COc1ccc(O[C@H]2C=C[C@@H](c3ccccc3)O[C@H]2CON=C[C@@H](C)[C@H](OCc2ccccc2)C(C)C)cc1
CC(C)OC(=O)[C@H](C)NC(=O)N1CCc2nc(-c3ccccc3)c3c(c2C1)CO[C@@H](C)C3
N#Cc1ccc2c(c1)C[C@]1(c3ccsc3)Oc3c(c(=O)oc4ccccc34)[C@H]2O1
CC1(OC(=O)CCc2ccccc2)C(=O)C=C2C=C(c3ccc(C#N)cc3)N(CC3CC3)C=C2C1=O (stereo unspecified)
COc1ccc(OC[C@H]2CN3[C@H](c4ccc(Br)cc4)[C@H](C)CC[C@H]3C(=O)O2)cc1
C=CCOC(=O)N[C@H](c1ccc(-c2ccccc2)cc1)[C@H](C)C=CCC(=O)OC
C[C@H]1Cc2c(COc3ccccc3)nc3c(c2CO1)CN(C(=O)NCc1ccco1)CC3
COC(=O)N[C@@H](C=Cc1ccccc1)C[N+](=O)[O-]
COC(=O)[C@@H]1C=C[C@H](C)[C@H](CCOc2ccccc2)O1
COc1cc2c(cc1OC)[C@@]1(c3ccccc3)CCCC[C@H]1[C@@H]2NC(=O)C(F)(F)F
COC(=O)CCCC1=CC2=CC(=O)C(C)(OC(=O)c3cccs3)C(=O)C2=CN1c1ccc(OC)cc1 (stereo unspecified)
COc1ccc(O[C@H]2C=C[C@@H](c3ccccc3)O[C@H]2COC(=O)NCc2cccc3ccccc23)cc1
CC(=O)O[C@H](C(=O)O[C@@H]1C[C@@H](CCC[C@H]2O[C@H](C(=O)OC(C)C)CC[C@@H]2C)O[C@@H](CC#N)C1)c1ccccc1
COC(=O)C1=C(C(=O)OC)[C@@H]2Nc3ccccc3[C@@]23C[C@@H](C(=O)OC)N(C(=O)N2CCNC2=O)C3=N1
COC(=O)[C@]1(C=C2c3ccccc3C[C@H](OC)[C@@H]2C)[C@@H]2CC=C[C@@H]21
C=C(C(C)=O)C(O)c1ccccc1 (stereo unspecified)
Cc1cc2c(c(=O)o1)[C@H]1O[C@](CCCCN3C(=O)c4ccccc4C3=O)(Cc3cc(C#N)ccc31)O2
CC(CCN1CCCCc2nc(C)c(C)cc21)=NO[C@H](C)c1cn([C@H](CO)Cc2ccccc2)nn1
COc1ccc2c(c1)C(=O)[C@@H](OC(=O)NCCc1ccc(OC)c(OC)c1)[C@H](c1ccc(OC)c(Br)c1)O2
COC(=O)CCCC1=CC2=C(c3ccccc3)C(=O)C(C)(OC(=O)C3CCCC3)C(=O)C2=CN1Cc1ccc2c(c1)OCO2 (stereo unspecified)
C=CC[C@@]1(c2ccc(OC)cc2)Oc2ccccc2C2=NCCN=C21

Source: PubChem BioAssay (NCATS)
